Measured values from PubChem BioAssay (NCATS).
Records with an inconclusive call do not appear. A call without a number means that no potency is given here. A number with no mark means an inactive call. The source made the active and inactive calls. Calls follow the shape of the dose curve; as a rule, active = well fitted curve in the direction sought with a large enough effect; inconclusive = small, poorly fitted or top-dose-only effect, or another doubt; inactive = no such curve, though single readings can be large; an effect the other way counts as inactive or inconclusive.

Experiments:
[1] = qHTS of pediatric cancer cell lines to identify multiple opportunities for drug repurposing: Primary screen for SJ-GBM2 cells (AID 1347091); also: potency is read from the fitted curve at half-maximal effect
Procedure, shortened: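 Cell viability, CellTiter-Glo luminescence; 500-1,000 cells/well, 8- or 11-point titration, 48 h compound exposure at 37 degrees C, 5% CO2. Controls: DMSO neutral, bortezomib 2.3 µM final as positive.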

[2] = qHTS of pediatric cancer cell lines to identify multiple opportunities for drug repurposing: Primary screen for A673 cells (AID 1347092); also: nearly all actives have a fitted effect of over 45% in size; also: potency is read from the fitted curve at half-maximal effect
Procedure, shortened: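 A673 cells (500-1,000 cells/well) were treated 48 hours at 37 degrees C with compounds at 11-point (0.78 nM to 46 µM) or 8-point (0.59 nM to 46 µM) dilutions. Viability read by CellTiter-Glo luminescence; concentration-response curves fitted.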

[3] = qHTS of pediatric cancer cell lines to identify multiple opportunities for drug repurposing: Primary screen for BT-37 cells (AID 1347094); also: potency is read from the fitted curve at half-maximal effect
Procedure, shortened: (§1)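 Following a 5-hour attachment period, cells at 500-1,000/well received compounds and were cultured for 48 hours. CellTiter-Glo was added and luminescence read to estimate viable, metabolically active cells.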

[4] = qHTS of pediatric cancer cell lines to identify multiple opportunities for drug repurposing: Primary screen for U-2 OS cells (AID 1347096); also: nearly all actives have a fitted effect of over 50% in size; also: potency is read from the fitted curve at half-maximal effect
Procedure, shortened: (§2)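 Cells (500-1,000/well) rested 5 h, then received compounds for 48 h; metabolically active cells were measured by CellTiter-Glo luminescence. Final concentrations spanned up to 46 µM (MIPE, 11-point) or 0.59 nM-46 µM (NPC, 8-point) in primary screens, 11-point in follow-ups.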

[5] = qHTS of pediatric cancer cell lines to identify multiple opportunities for drug repurposing: Primary screen for SK-N-SH cells (AID 1347098); also: nearly all actives have a fitted effect of over 65% in size; also: potency is read from the fitted curve at half-maximal effect
Procedure, shortened: as §2

[6] = qHTS of pediatric cancer cell lines to identify multiple opportunities for drug repurposing: Primary screen for LAN-5 cells (AID 1347100); also: potency is read from the fitted curve at half-maximal effect
Procedure, shortened: as §2

[7] = qHTS of pediatric cancer cell lines to identify multiple opportunities for drug repurposing: Primary screen for BT-12 cells (AID 1347101); also: nearly all actives have a fitted effect of over 25% in size; also: potency is read from the fitted curve at half-maximal effect
Procedure, shortened: as §2

[8] = qHTS of pediatric cancer cell lines to identify multiple opportunities for drug repurposing: Primary screen for Rh18 cells (AID 1347102); also: nearly all actives have a fitted effect of over 65% in size
Procedure, shortened: as §2

[9] = qHTS of pediatric cancer cell lines to identify multiple opportunities for drug repurposing: Primary screen for OHS-50 cells (AID 1347103); also: nearly all actives have a fitted effect of over 40% in size; also: potency is read from the fitted curve at half-maximal effect
Procedure, shortened: as §2

[10] = qHTS of pediatric cancer cell lines to identify multiple opportunities for drug repurposing: Primary screen for RD cells (AID 1347104); also: nearly all actives have a fitted effect of over 55% in size; also: potency is read from the fitted curve at half-maximal effect
Procedure, shortened: as §1

[11] = qHTS of pediatric cancer cell lines to identify multiple opportunities for drug repurposing: Primary screen for control Hh wild type fibroblast cells (AID 1347106);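 also: series mostly up to about 46 µM; a drop in luminescence marks cytotoxicity and a rise apparent proliferation; nearly all actives have a fitted effect of over 55% in size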
Procedure, shortened: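 Viability after 48 h compound treatment at 37C, 500-1,000 cells/well, read as ATP luminescence with CellTiter-Glo. Primary screens used 11-point (MIPE, 0.78 nM-46 µM) or 8-point (NPC, 0.59 nM-46 µM) final concentrations; follow-up screens used 11-point dilutions.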

[12] = qHTS of pediatric cancer cell lines to identify multiple opportunities for drug repurposing: Primary screen for Rh30 cells (AID 1347107); also: nearly all actives have a fitted effect of over 75% in size; also: potency is read from the fitted curve at half-maximal effect
Procedure, shortened: as §2

[13] = qHTS of pediatric cancer cell lines to identify multiple opportunities for drug repurposing: Primary screen for Rh41 cells (AID 1347108); also: nearly all actives have a fitted effect of over 70% in size; also: potency is read from the fitted curve at half-maximal effect
Procedure, shortened: as §1

[14] = qHTS of pediatric cancer cell lines to identify multiple opportunities for drug repurposing: Primary screen for Saos-2 cells (AID 1347097); also: nearly all actives have a fitted effect of over 40% in size; also: potency is read from the fitted curve at half-maximal effect
Procedure, shortened: as §1

[15] = qHTS of pediatric cancer cell lines to identify multiple opportunities for drug repurposing: Primary screen for NB1643 cells (AID 1347099); also: nearly all actives have a fitted effect of over 50% in size; also: potency is read from the fitted curve at half-maximal effect
Procedure, shortened: as §1

[16] = qHTS of pediatric cancer cell lines to identify multiple opportunities for drug repurposing: Primary screen for MG 63 (6-TG R) cells (AID 1347105); also: nearly all actives have a fitted effect of over 50% in size
Procedure, shortened: as §1

[17] = qHTS of pediatric cancer cell lines to identify multiple opportunities for drug repurposing: Primary screen for SK-N-MC cells (AID 1347093); also: potency is read from the fitted curve at half-maximal effect
Procedure, shortened: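 Metabolically active cells were quantified by ATP-dependent luminescence (CellTiter-Glo, 15 min at room temperature) following 48 h treatment. Cells had been plated at 500-1,000 per well and settled for 5 h beforehand.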

[18] = qHTS of pediatric cancer cell lines to identify multiple opportunities for drug repurposing: Primary screen for NB-EBc1 cells (AID 1347095); also: potency is read from the fitted curve at half-maximal effect
Procedure, shortened: as §1

[19] = qHTS of pediatric cancer cell lines to identify multiple opportunities for drug repurposing: Confirmatory screen for NB1643 cells (AID 1347109); also: potency is read from the fitted curve at half-maximal effect; nearly all actives have a fitted effect of over 45% in size
Procedure, shortened: as §2

[20] = qHTS of pediatric cancer cell lines to identify multiple opportunities for drug repurposing: Confirmatory screen for A673 cells (AID 1347110);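 also: potency is read from the fitted curve at half-maximal effect; cells exposed to compound for 48 h before the viability read; nearly all actives have a fitted effect of over 65% in size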
Procedure, shortened: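 A673 cells at 500-1,000 cells/well were dosed 5 h after plating, in dilution series up to 46 uM final; primary runs used 8 or 11 points and confirmatory runs used 11 points. Viability was read by CellTiter-Glo luminescence after 48 h, against DMSO and 2.3 uM bortezomib controls.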

Row | SMILES | Potency [1] | Potency [2] | Potency [3] | Potency [4] | Potency [5] | Potency [6] | Potency [7] | Potency [8] | Potency [9] | Potency [10] | Potency [11] | Potency [12] | Potency [13] | Potency [14] | Potency [15] | Potency [16] | Potency [17] | Potency [18] | Potency [19] | Potency [20]
1 | COc1ccc(Nc2nccc(NCCO)n2)cc1 | inactive | inactive | inactive | inactive | inactive | inactive | inactive | inactive | inactive | inactive | inactive | inactive | inactive |  |  |  |  |  |  | 
2 | c1cc(CN2CCCNCCNCCCNCC2)ccc1CN1CCCNCCNCCCNCC1 | inactive | inactive | inactive | inactive |  | inactive | inactive | inactive | inactive |  | inactive | inactive | inactive | inactive | inactive | inactive |  |  |  | 
3 | CC(=O)ON=C1C(c2c(O)[nH]c3cc(Br)ccc23)=Nc2ccccc21 | 2.96 µM (active) |  | 6.11 µM (active) |  |  |  | 19.3 µM (active) |  |  | 6.62 µM (active) | inactive |  | 2.96 µM (active) | 11.8 µM (active) | 16.6 µM (active) |  | 0.0118 µM (active) | 5.26 µM (active) | 16.5 µM (active) | 7.37 µM (active)
4 | N#CC(=C(O)c1ccc(Cl)cc1Cl)c1nc2cc(Cl)ccc2c(=O)[nH]1 | inactive | inactive | inactive |  | inactive | inactive | inactive | inactive | inactive | inactive | inactive | inactive | inactive |  | 20.9 µM (active) | inactive |  |  |  | 
5 | CCNC(=O)Nc1ccc(-c2nc3c(c(N4CCOC[C@H]4C)n2)CCN(C2COC2)C3)cc1 | 0.743 µM (active) |  | 1.72 µM (active) |  | 17.1 µM (active) |  |  |  | 0.485 µM (active) | 1.05 µM (active) |  |  | 1.48 µM (active) | 4.69 µM (active) |  |  | 0.209 µM (active) | 1.18 µM (active) |  | 
6 | CN1CCCN(C(=O)c2cccc(-c3ccc(C=C4C(=O)Nc5ccc(Cl)cc54)o3)c2)CC1 | 16.6 µM (active) |  | 6.85 µM (active) |  |  | 2.09 µM (active) | 24.3 µM (active) |  | 13.7 µM (active) | 33.2 µM (active) | inactive | 18.7 µM (active) | 18.7 µM (active) | 23.5 µM (active) | 5.9 µM (active) |  | 14.8 µM (active) | 3.32 µM (active) |  | 
7 | CN(C)CCN1C(=O)c2cccc3cc(N)cc(c23)C1=O | 14.8 µM (active) | 14.8 µM (active) | 6.85 µM (active) |  | 21.5 µM (active) | 2.96 µM (active) |  |  | 24.3 µM (active) |  |  |  | 23.5 µM (active) |  |  |  |  | 1.87 µM (active) |  | 
8 | NC(=O)Nc1sc(-c2ccc(F)cc2)cc1C(N)=O | 0.372 µM (active) |  | 0.685 µM (active) | 4.69 µM (active) | 5.41 µM (active) |  |  |  | 0.432 µM (active) |  | inactive | 6.62 µM (active) | 1.05 µM (active) | 2.35 µM (active) | 4.69 µM (active) |  | 0.059 µM (active) | 0.469 µM (active) |  | 6.57 µM (active)
9 | COc1cc(OC)c(NC(=O)Nc2cc(C)on2)cc1Cl | inactive | inactive | inactive | inactive | inactive | inactive | inactive |  |  |  | inactive | inactive |  | inactive |  | inactive |  |  |  | 
10 | CCCCCCCCCCCCc1ccc(S(=O)(=O)Nc2nncs2)cc1 |  | inactive | inactive | inactive |  | inactive |  | inactive |  |  | inactive | inactive |  | 18.7 µM (active) | inactive |  |  |  |  | 
11 | CCOC(=O)[C@@H](N)Cc1ccc(-c2cc(O[C@H](c3ccc(Cl)cc3-n3ccc(C)n3)C(F)(F)F)nc(N)n2)cc1 |  |  | 27.3 µM (active) |  | inactive |  | 30.6 µM (active) |  | 24.3 µM (active) |  | inactive |  |  | 18.7 µM (active) |  |  | 16.6 µM (active) |  |  | 
12 | CC(C)(C)c1nc2c3cc[nH]c(=O)c3c3cc(F)ccc3c2[nH]1 |  |  | inactive | inactive | 9.61 µM (active) | 2.35 µM (active) |  | inactive |  |  | inactive | inactive | inactive |  |  | inactive | 1.18 µM (active) | inactive |  | 
13 | CC1(C)CC(O)CC(C)(C)N1[O] |  |  | inactive | inactive | inactive | inactive | inactive | inactive |  | inactive | inactive | inactive | inactive | inactive | inactive | inactive | inactive |  |  | 
14 | NC(=O)c1cccc(-c2cccc(OC(=O)NC3CCCCC3)c2)c1 |  |  | inactive | inactive | inactive |  | inactive | inactive | inactive | inactive | inactive | inactive | inactive | inactive | inactive | inactive | inactive |  |  | 
